In PubChem BioAssay (NCI):
The panel holds about 79,000 compounds, 15% with a hit somewhere; the sample as a whole holds those more often. Values without a mark were called inactive. Active and inactive are the calls of the source. Cut-off read from the data, not from the text of the source: active = growth inhibition above about 70%; inactive = the rest.

How the values were obtained:
[1] = NCI Yeast Anticancer Drug Screen. Data for the wt1 strain (AID 149);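 note: 0% = growth of vehicle-treated wt1 cultures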; details: S. cerevisiae wt1 strain (SPY 50644) growth inhibition, stronger effect = higher value
Outline: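 Measured: growth of wt1 yeast under compound versus vehicle treatment, reported as inhibition.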

[2] = NCI Yeast Anticancer Drug Screen. Data for the rad50EPP+ strain (AID 151);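 note: 0% = growth of vehicle-treated control cultures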; details: S. cerevisiae rad50 mutant strain, stronger effect = higher value
Outline: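 One strain with a rad50 alteration (rad50EPP+) was compound-treated, its growth then compared to that of vehicle controls.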

[3] = NCI Yeast Anticancer Drug Screen. Data for the mgt1 strain (AID 153); details: S. cerevisiae mgt1 mutant growth inhibition, stronger effect = higher value
Outline: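 After exposure of the mgt1 yeast mutant to compound, growth was measured and reported as inhibition compared with vehicle controls.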

[4] = NCI Yeast Anticancer Drug Screen. Data for the rad50 strain (AID 155);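 note: 0% = growth of vehicle-only cultures of the same strain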; details: S. cerevisiae rad50 strain growth inhibition, stronger effect = higher value
Outline: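 Growth of the mutant yeast was measured after compound exposure and referenced to vehicle-treated cultures.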

[5] = NCI Yeast Anticancer Drug Screen. Data for the mec2-1 strain (AID 157); details: S. cerevisiae mec2-1 strain, stronger effect = higher value
Outline: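 Test agents were screened against the mec2-1 yeast strain, with defined DNA repair or cell cycle alteration. Growth was scored as inhibition against vehicle-only controls.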

[6] = NCI Yeast Anticancer Drug Screen. Data for the rad14 strain (AID 159);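 note: 0% = growth of vehicle-treated control cultures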; details: S. cerevisiae rad14 strain growth inhibition, stronger effect = higher value
Outline: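 Here, inhibition of yeast growth was measured after compound exposure, using a strain with a genetic defect in DNA damage repair and vehicle-treated cultures as the reference.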

[7] = NCI Yeast Anticancer Drug Screen. Data for the sgs1 mgt1 strain (AID 161);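 note: 0% = growth of cultures given vehicle only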; details: S. cerevisiae sgs1 mgt1 strain, stronger effect = higher value
Outline: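 Genetically altered yeast, compound exposure, growth inhibition relative to vehicle.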

[8] = NCI Yeast Anticancer Drug Screen. Data for the CLN2oe strain (AID 163);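 note: 0% = growth of vehicle-only control cultures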; details: S. cerevisiae CLN2oe strain, stronger effect = higher value
Outline: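 Here, growth inhibition in a cell-cycle-altered yeast strain after compound exposure was quantified against vehicle control growth.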

[9] = NCI Yeast Anticancer Drug Screen. Data for the cln2 rad14 strain (AID 165);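 note: 0% = growth equal to vehicle treated cultures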; details: S. cerevisiae cln2 rad14 strain, stronger effect = higher value
Outline: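 Growth of compound-exposed yeast (cln2 rad14 genotype) measured and expressed as inhibition relative to vehicle.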

[10] = NCI Yeast Anticancer Drug Screen. Data for the bub3 strain (AID 167); details: S. cerevisiae bub3 mutant strain, stronger effect = higher value
Outline: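 Whole-cell yeast assay. The mutant strain was incubated with compounds, and growth inhibition was determined by comparison with vehicle-treated cells.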

[11] = NCI Yeast Anticancer Drug Screen. Data for the wt2 strain (AID 169);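 note: 0% = growth of vehicle-treated yeast cultures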; details: S. cerevisiae wt2 strain growth inhibition, stronger effect = higher value
Outline: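 Genetically defined yeast strains from a DNA-repair/cell-cycle panel were used. Compound-exposed yeast growth was measured, and the inhibition was calculated relative to vehicle treatment.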

[12] = NCI Yeast Anticancer Drug Screen. Data for the mlh1 strain (AID 171);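 note: 0% = growth of vehicle-treated control cultures of the same strain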; details: S. cerevisiae mlh1 strain growth inhibition, stronger effect = higher value
Outline: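 Here the genetically defined yeast mutant is grown with each compound, and the extent to which its growth falls below that of vehicle-exposed cells is reported.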

[13] = NCI Yeast Anticancer Drug Screen. Data for the mlh1 rad18 strain (AID 175); details: S. cerevisiae mlh1 rad18 strain growth inhibition, stronger effect = higher value
Outline: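 In this whole-cell yeast screen, a strain with altered DNA damage repair is challenged with compound, and its growth is measured against matched vehicle-treated controls.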

[14] = NCI Yeast Anticancer Drug Screen. Data for the rad18 strain (AID 177); details: S. cerevisiae rad18 mutant growth inhibition, stronger effect = higher value
Outline: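 Screen uses a yeast strain with a defined lesion in DNA damage repair; compound effect is read as loss of growth compared to untreated vehicle cultures.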

[15] = at 5.0 µM (retest, dose inferred, filed as 0.5)
[16] = at 50.0 µM (retest, dose inferred, filed as 5.0)

`NNc1nnc(-c2ccccc2)nc1Cc1ccccc1` showed a growth inhibition ([1]; at 1.2 µM) of -25%, a growth inhibition ([1]; at 3.7 µM) of -15% and a growth inhibition ([1]; at 11.0 µM) of -7%. For the same molecule, the growth inhibition ([1]; at 33.0 µM) was 96% (active), the growth inhibition ([1]; at 100.0 µM) was 88% (active) and the growth inhibition ([2]; at 1.2 µM) was -12%. For the same molecule, the growth inhibition ([2]; at 3.7 µM) was -3%, the growth inhibition ([2]; at 11.0 µM) was 12% and the growth inhibition ([2]; at 33.0 µM) was 48%. For the same molecule, the growth inhibition ([2]; at 100.0 µM) was 90% (active), the growth inhibition ([3]; at 1.2 µM) was 16% and the growth inhibition ([3]; at 3.7 µM) was 21%. For the same molecule, the growth inhibition ([3]; at 11.0 µM) was 21%, the growth inhibition ([3]; at 33.0 µM) was 97% (active) and the growth inhibition ([3]; at 100.0 µM) was 88% (active). For the same molecule, the growth inhibition ([4]; at 1.2 µM) was 4%, the growth inhibition ([4]; at 3.7 µM) was -1% and the growth inhibition [4, 15] was -35%. For the same molecule, the growth inhibition ([4]; at 11.0 µM) was 10%, the growth inhibition ([4]; at 33.0 µM) was 96% (active) and the growth inhibition [4, 16] was -4%. For the same molecule, the growth inhibition ([4]; at 50.0 µM) was 67.1%, the growth inhibition ([4]; at 100.0 µM) was 93% (active) and the growth inhibition ([5]; at 1.2 µM) was -11%. It also gave a growth inhibition ([5]; at 3.7 µM) of -9%, a growth inhibition [5, 15] of 2% and a growth inhibition ([5]; at 11.0 µM) of -8%. For the same molecule, the growth inhibition ([5]; at 33.0 µM) was 95% (active), the growth inhibition [5, 16] was 90% (active) and the growth inhibition ([5]; at 50.0 µM) was 91.3% (active). For the same molecule, the growth inhibition ([5]; at 100.0 µM) was 87% (active), the growth inhibition ([6]; at 1.2 µM) was -8% and the growth inhibition ([6]; at 3.7 µM) was -16%. For the same molecule, the growth inhibition ([6]; at 11.0 µM) was -12%, the growth inhibition ([6]; at 33.0 µM) was 96% (active) and the growth inhibition ([6]; at 100.0 µM) was 91% (active). For the same molecule, the growth inhibition [7, 15] was -7%, the growth inhibition [7, 16] was 95% (active) and the growth inhibition ([7]; at 50.0 µM) was 82.9% (active). It also gave a growth inhibition ([8]; at 1.2 µM) of 25%, a growth inhibition ([8]; at 3.7 µM) of 18% and a growth inhibition ([8]; at 11.0 µM) of 11%. The growth inhibition ([8]; at 33.0 µM) was 97% (active), the growth inhibition ([8]; at 100.0 µM) was 93% (active) and the growth inhibition [9, 15] was 12%. For the same molecule, the growth inhibition [9, 16] was 80% (active), the growth inhibition ([9]; at 50.0 µM) was 86% (active) and the growth inhibition ([10]; at 1.2 µM) was 16%. For the same molecule, the growth inhibition ([10]; at 3.7 µM) was 5%, the growth inhibition [10, 15] was -9% and the growth inhibition ([10]; at 11.0 µM) was -17%. For the same molecule, the growth inhibition ([10]; at 33.0 µM) was 97% (active), the growth inhibition [10, 16] was 96% (active) and the growth inhibition ([10]; at 50.0 µM) was 89% (active). For the same molecule, the growth inhibition ([10]; at 100.0 µM) was 90% (active), the growth inhibition ([11]; at 1.2 µM) was -34% and the growth inhibition ([11]; at 3.7 µM) was -30%. The growth inhibition ([11]; at 11.0 µM) was -11%, the growth inhibition ([11]; at 33.0 µM) was 95% (active) and the growth inhibition ([11]; at 100.0 µM) was 91% (active). It also gave a growth inhibition ([12]; at 1.2 µM) of 6%, a growth inhibition ([12]; at 3.7 µM) of 4% and a growth inhibition ([12]; at 11.0 µM) of 27%. The growth inhibition ([12]; at 33.0 µM) was 97% (active), the growth inhibition ([12]; at 100.0 µM) was 83% (active) and the growth inhibition [13, 15] was -30%. For the same molecule, the growth inhibition [13, 16] was 97% (active), the growth inhibition ([13]; at 50.0 µM) was 83.6% (active) and the growth inhibition ([14]; at 1.2 µM) was -17%. The growth inhibition ([14]; at 3.7 µM) was -30%, the growth inhibition ([14]; at 11.0 µM) was -5% and the growth inhibition ([14]; at 33.0 µM) was 96% (active). For the same molecule, the growth inhibition ([14]; at 100.0 µM) was 91% (active).

In the case of `COc1ccc(/C=C2\S/C(=N/Nc3nc(-c4ccccc4)cs3)NC2=O)cc1OC`, the growth inhibition ([1]; at 1.2 µM) was 50%, the growth inhibition ([1]; at 3.7 µM) was 90% (active) and the growth inhibition ([1]; at 11.0 µM) was 97% (active). For the same molecule, the growth inhibition ([1]; at 33.0 µM) was 96% (active), the growth inhibition ([1]; at 100.0 µM) was 95% (active) and the growth inhibition ([2]; at 1.2 µM) was 29%. For the same molecule, the growth inhibition ([2]; at 3.7 µM) was 63%, the growth inhibition ([2]; at 11.0 µM) was 93% (active) and the growth inhibition ([2]; at 33.0 µM) was 97% (active). For the same molecule, the growth inhibition ([2]; at 100.0 µM) was 97% (active), the growth inhibition ([3]; at 1.2 µM) was 92% (active) and the growth inhibition ([3]; at 3.7 µM) was 97% (active). The growth inhibition ([3]; at 11.0 µM) was 98% (active), the growth inhibition ([3]; at 33.0 µM) was 97% (active) and the growth inhibition ([3]; at 100.0 µM) was 93% (active). The growth inhibition ([4]; at 1.2 µM) was 59%, the growth inhibition ([4]; at 3.7 µM) was 87% (active) and the growth inhibition [4, 15] was -4%. For the same molecule, the growth inhibition ([4]; at 11.0 µM) was 96% (active), the growth inhibition ([4]; at 33.0 µM) was 97% (active) and the growth inhibition [4, 16] was 93% (active). The growth inhibition ([4]; at 50.0 µM) was 95.2% (active), the growth inhibition ([4]; at 100.0 µM) was 93% (active) and the growth inhibition ([5]; at 1.2 µM) was 82% (active). For the same molecule, the growth inhibition ([5]; at 3.7 µM) was 88% (active), the growth inhibition [5, 15] was -8% and the growth inhibition ([5]; at 11.0 µM) was 96% (active). The growth inhibition ([5]; at 33.0 µM) was 97% (active), the growth inhibition [5, 16] was 87% (active) and the growth inhibition ([5]; at 50.0 µM) was 95.5% (active). For the same molecule, the growth inhibition ([5]; at 100.0 µM) was 94% (active), the growth inhibition ([6]; at 1.2 µM) was 20% and the growth inhibition ([6]; at 3.7 µM) was 45%. For the same molecule, the growth inhibition ([6]; at 11.0 µM) was 84% (active), the growth inhibition ([6]; at 33.0 µM) was 93% (active) and the growth inhibition ([6]; at 100.0 µM) was 92% (active). The growth inhibition [7, 15] was -4%, the growth inhibition [7, 16] was 90% (active) and the growth inhibition ([7]; at 50.0 µM) was 95.7% (active). The growth inhibition ([8]; at 1.2 µM) was 44%, the growth inhibition ([8]; at 3.7 µM) was 79% (active) and the growth inhibition ([8]; at 11.0 µM) was 96% (active). For the same molecule, the growth inhibition ([8]; at 33.0 µM) was 98% (active), the growth inhibition ([8]; at 100.0 µM) was 97% (active) and the growth inhibition [9, 15] was 11%. The growth inhibition [9, 16] was 95% (active), the growth inhibition ([9]; at 50.0 µM) was 91% (active) and the growth inhibition ([10]; at 1.2 µM) was 82% (active). The growth inhibition ([10]; at 3.7 µM) was 93% (active), the growth inhibition [10, 15] was 94% (active) and the growth inhibition ([10]; at 11.0 µM) was 97% (active). The growth inhibition ([10]; at 33.0 µM) was 97% (active), the growth inhibition [10, 16] was 98% (active) and the growth inhibition ([10]; at 50.0 µM) was 98.3% (active). For the same molecule, the growth inhibition ([10]; at 100.0 µM) was 97% (active), the growth inhibition ([11]; at 1.2 µM) was 22% and the growth inhibition ([11]; at 3.7 µM) was 79% (active). The growth inhibition ([11]; at 11.0 µM) was 97% (active), the growth inhibition ([11]; at 33.0 µM) was 95% (active) and the growth inhibition ([11]; at 100.0 µM) was 96% (active).
